Results filed as inconclusive are left out. Entries that show only a call come without a potency. Calls of active or inactive are those of the source. Calls follow the shape of the dose curve; as a rule, active = well fitted inhibition curve with a large enough effect; inconclusive = small, poorly fitted or top-dose-only effect; inactive = flat fitted curve, though single readings scatter. Bridge positions count the residues as written; N and C are the ends. Square brackets hold non-standard residues; d marks the D form. Peptide text beside a SMILES is read from it. Orn = NCCC[CH](N)C(=O)O; Mpa = O=C(O)CCS
These compounds were tested against Glutathione peroxidase 1 (Homo sapiens) (UniProt P07203) (assay: Primary qHTS Assay for Inhibitors of Recombinant Selenoprotein Glutathione Peroxidase 1 (GPX1) (AID 1845191; also: nearly all actives have a fitted effect of over 65% in size)). Conditions: recombinant GPX1, GR-coupled NADPH fluorescence, 15 min; series mostly up to 48.8 µM.
Sequence of Glutathione peroxidase 1 (Homo sapiens) (P07203 whole entry, looked up): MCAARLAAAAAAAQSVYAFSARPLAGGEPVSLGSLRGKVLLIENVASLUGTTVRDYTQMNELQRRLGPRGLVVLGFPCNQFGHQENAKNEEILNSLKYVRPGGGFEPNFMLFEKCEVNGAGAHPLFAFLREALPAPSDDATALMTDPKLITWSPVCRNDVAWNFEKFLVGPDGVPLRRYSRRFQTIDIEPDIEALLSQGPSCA
Method in brief: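 NADPH consumption tracked by fluorescence at 340/450 nm between t=0 and t=15 min, room temperature. Final mix: 10 nM GPX1, 100 nM glutathione reductase, 1 mM GSH, 0.5 mM NADPH, 0.5 mM cumene hydroperoxide, 0.01% BSA; 30 min compound–enzyme preincubation.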
With `CCc1ccccc1N1C(=O)N(Cc2cc(=O)n3ccccc3n2)c2ccccc2S1(=O)=O` the Potency was “inactive”. In the case of `CCOc1ccc(CC2NC(=O)CCSSCC(C(=O)N3CCCC3C(=O)NC(CCCN)C(=O)NCC(N)=O)NC(=O)C(CC(N)=O)NC(=O)C(C(C)O)NC(=O)C(C(C)CC)NC2=O)cc1` (centres undefined) ([Mpa]Y(Et)ITNCP[Orn]G-NH2; disulfide 1-6; configuration not given here), the Potency is reported as “inactive”. With `CN(Cc1ccccc1)C(=O)[C@H](NC(=O)c1cc2cc(NC(=O)c3ccccc3-c3ccc(C(F)(F)F)cc3)ccc2n1C)c1ccccc1` the Potency was “inactive”. In the case of `CCC(=O)O[C@]1(C(=O)COC(C)=O)CC[C@H]2[C@@H]3C[C@H](C)C4=CC(=O)C=C[C@]4(C)[C@H]3[C@@H](O)C[C@@]21C`, the Potency is reported as “inactive”. With `CC1CCc2c(cc(Br)c(F)c2Br)N1C=O` (centres undefined) the Potency was “inactive”. For `O=C1NC(=O)/C(=C/c2ccc3c(c2)OCO3)S1`, the Potency was “inactive”. In the case of `CO/N=C(/C(=O)N[C@@H]1C(=O)N2C(C(=O)OC(C)OC(C)=O)=C(COC(N)=O)CS[C@H]12)c1ccco1` (some centres undefined), the Potency is reported as 20.2 µM (active). `COC(=O)N(C)Cc1cccc(N2CCN(C(c3ccccc3)c3ccccc3)CC2)c1` was tested, and the Potency was “inactive”. For `Cc1ccc(N2CCN(C(=O)CCc3c(C)nc4c(c3C)c(=O)n(C)c(=O)n4C)CC2)c(C)c1`, the Potency was “inactive”. In the case of `Cc1ccc(Nc2ncc(C(=O)N3CCN(c4ccc(F)cc4)CC3)c3ccccc23)cc1Cl`, the Potency is reported as “inactive”. With `CCN(C(=O)CO)[C@H]1CN(C(=Nc2cccc(OC(F)F)c2)NC#N)N=C1c1ccc(Cl)c(Cl)c1` the Potency was “inactive”. In the case of `O=C(O)c1ccc2nc(-c3cc(Cl)cc(Cl)c3)oc2c1`, the Potency is reported as “inactive”. In the case of `CN1C(=O)[C@]23C[C@H]4C(C)(C)[C@]5(CNc6c5ccc5c6OC=CC(C)(C)O5)C[C@@]41CN2CC[C@@]3(C)O`, the Potency is reported as “inactive”. In the case of `COc1cccc(-n2c(=O)[nH]c3cc(Cl)n(-c4ccc(-c5cccc(OC)c5O)cc4)c3c2=O)c1`, the Potency is reported as “inactive”. With `CN1CCc2cc(Nc3ncc(C4CC4)c(NCCCNC(=O)C4CCC4)n3)ccc2C1` the Potency was “inactive”. For `CC(c1ccc(-c2ccc(CC(=O)O)cn2)cc1)N1CCCCC1` (centres undefined), the Potency was “inactive”. `CCc1nc2c(sc3nc4c(cc32)COC(C)(C)C4)c(=O)n1Cc1ccco1` was tested, and the Potency was “inactive”. In the case of `CC(C)CCC[C@@H](C)[C@H]1CC[C@H]2[C@@H]3CC[C@H]4C[C@@H](O)CC[C@]4(C)[C@@H]3CC[C@]12C`, the Potency is reported as “inactive”. For `CC(=O)OC[C@H]1O[C@@H](n2cnc(N)nc2=O)[C@H](OC(C)=O)[C@@H]1OC(C)=O`, the Potency was “inactive”. For `C=C(NC(=O)C(=C)NC(=O)c1csc(C2=N[C@H]3c4csc(n4)[C@H]4NC(=O)c5csc(n5)[C@H]([C@@](C)(O)[C@@H](C)O)NC(=O)[C@H]5CSC(=N5)C(=CC)NC(=O)[C@H]([C@@H](C)O)NC(=O)c5csc(n5)[C@]3(CC2)NC(=O)[C@H](C)NC(=O)C(=C)NC(=O)[C@H](C)NC(=O)[C@H](C(C)CC)N[C@@H]2C=Cc3c([C@H](C)O)cc(nc3[C@H]2O)C(=O)O[C@@H]4C)n1)C(N)=O` (some centres undefined), the Potency was “inactive”. `Cc1ccc2c(c1)-c1nc(-c3ccc(Cl)cc3)cc(-c3coc4ccccc4c3=O)c1CO2` was tested, and the Potency was “inactive”. In the case of `CCN(CCN(C)C)C(=O)CNCc1cc(C(=O)O)ccn1`, the Potency is reported as “inactive”. `C=CC[N@@+]12CC[C@]34c5ccccc5N5/C=C6\C7N(/C=C(\C53)[C@@H](C[C@@H]41)/C(=C/CO)C2)c1ccccc1[C@@]71CC[N@@+]2(CC=C)C/C(=C\CO)[C@@H]6C[C@@H]12` (some centres undefined) was tested, and the Potency was “inactive”. For `COc1ccc(S(=O)(=O)ON=C2C=C(C)C(=O)C(C)=C2)cc1`, the Potency was “inactive”. `Cc1ccc2nc(NC(=O)CSc3nc4c(c(=O)n3C)SC(C)C4)sc2c1` (centres undefined) was tested, and the Potency was “inactive”. `CC[C@H](C)C1NC(=O)[C@H](Cc2ccc(O)cc2)NC(=O)[C@@H](N)CSSC[C@@H](C(=O)N2CCC[C@H]2C(=O)N[C@@H](CC(C)C)C(=O)NCC(N)=O)NC(=O)[C@H](CC(N)=O)NC(=O)[C@H](CCC(N)=O)NC1=O` (some centres undefined) was tested, and the Potency was “inactive”. With `O=C(O)C1CCc2cc(C3CCCCC3)c(Cl)cc21` (centres undefined) the Potency was “inactive”. In the case of `CC(C)c1c(-c2cnn(C(C)(C)C)c2)nc2c(C#N)c[nH]n2c1=O`, the Potency is reported as “inactive”. For `C=C1C/C(=C\C=C2/CCC[C@]3(C)[C@@H]([C@H](C)/C=C/C(C)C(C)C)CC[C@@H]23)[C@@H](O)C[C@@H]1O` (some centres undefined), the Potency was “inactive”. `Clc1cccc(N2CCN(c3nc4ccccc4c4nc(-c5cccnc5)nn34)CC2)c1` was tested, and the Potency was “inactive”. `C=C(C)CNc1ccc(C(C)C(=O)O)cc1` (centres undefined) was tested, and the Potency was “inactive”. For `Nc1nc(NCc2ccccc2)c2[nH]cnc2n1`, the Potency was “inactive”. For `Cc1c(C(=O)Nc2cccc(-c3nc4ccccc4s3)c2)oc2ccc(F)cc12`, the Potency was “inactive”. `Cc1cc(-c2nc3ncccc3o2)ccc1NC(=O)COc1ccc(C(C)(C)C)cc1` was tested, and the Potency was “inactive”. With `C/C=C(/C)C(=O)O[C@@H]1c2cc(OC)c(OC)c(OC)c2-c2c(cc3c(c2OC)OCO3)C[C@H](C)[C@]1(C)O` the Potency was “inactive”. `Oc1c(C(c2ccccc2)N2CCOCC2)sc2nc(-c3ccco3)nn12` (centres undefined) was tested, and the Potency was “inactive”. For `CO[C@H]1/C=C\O[C@@]2(C)Oc3c(C)c(O)c4c(O)c(c5c(c4c3C2=O)=NC2(CCN(CC(C)C)CC2)N=5)NC(=O)/C(C)=C\C=C/[C@H](C)[C@H](O)[C@@H](C)[C@@H](O)[C@@H](C)[C@H](OC(C)=O)[C@@H]1C`, the Potency was “inactive”. With `O=C(O)c1ccnc2cc(C(OCCCN3CCCCC3)c3ccccc3Cl)[nH]c12` (centres undefined) the Potency was “inactive”. For `CCOC(=O)N[C@@H]1CC[C@@H]2[C@@H](C1)C[C@H]1C(=O)O[C@H](C)C1[C@H]2/C=C/c1ccc(-c2cccc(F)c2)cn1` (some centres undefined), the Potency was “inactive”.

Reference: PubChem BioAssay (NCATS)
Potency is read from the fitted curve at half-maximal effect.
